The results in this text go back to paper PMC5540273 (PLoS ONE, 2017).

What all share (conditions): concentration: 1 μM, replicates: in singlicate; n = 1
Assay [1] deals with MRCKA.
For assay [2], the system named is T1, MRCKB.
T1 construct: gene CDC42BPB

Assay [3] relates to MST1R.
Assay [4] deals with T2, MST1.
T2 construct: gene STK4

Assay [5] has as its system T3, MST2.
T3 construct: gene STK3

Assay [6] deals with T4, MST3.
T4 construct: gene STK24

Assay [7] concerns MST4.
The subject of assay [8] is MTOR.
For assay [9], the system named is MUSK.
Assay [10] relates to MYLK2.
The subject of assay [11] is MYLK4.
Assay [12] has as its system MYLK.
The subject of assay [13] is MYO3A.
In assay [14] the test system is MYO3B.
The subject of assay [15] is T5, NDR1.
T5 construct: gene STK38

Assay [16] concerns NDR2.
Assay [17] has as its system NEK10.
Assay [18] concerns NEK11.
Assay [19] relates to NEK1.
The test system of assay [20] is NEK2.
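Further: KINOMEscan kinase panel screen.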

As to `COc1cc2c(Nc3cccc(NC(=O)c4ccccc4)c3)ncnc2cc1OCCCN1CCOCC1` [GSK223810], the “%Inh” value is recorded as 15% in assay [1]; 4% in [2]; 0% in assay [3]; 4% in assay [4]; 0% in [5]; 10% in assay [6]. Moreover, the “%Inh” value in assay [7] was 0%; in assay [8], 6%; in assay [9], 1%; in assay [10], 0%; in assay [11], 2%; in assay [12], 2%. Further, the “%Inh” value in assay [13], in [14], in assay [15], in [16], in [17] and in assay [18] was 0% throughout. Further, the “%Inh” value is listed as 1% in [19] and 2% in [20].
`Cl.Cn1ccc(-c2cccc(Nc3ccnc4cc(-c5nccs5)ccc34)c2)n1` [GW525701]: the “%Inh” value in assay [1] amounted to 37%; in assay [2], 0%; in assay [3], 29%; in assay [4] it was 0%; in [5] it was 0%; in assay [6], 0%. Moreover, the “%Inh” value amounted to 0% in assay [7]; 35% in [8]; 0% in assay [9]; 0% in [10]; 0% in assay [11]; 7% in assay [12]. The “%Inh” value in assay [13] is recorded as 43%; in [14] it was 0%; in assay [15] it was 19%; in assay [16], 0%; in [17] it was 4%; in assay [18], 15%. Moreover, the “%Inh” value in assay [19] and in assay [20] was 0% in each case.
Regarding `COC(=O)c1cccc(NC(=O)NCCNc2ccnc(Nc3ccc(F)cc3)n2)c1` [GSK1379883], the “%Inh” value stood at 0% in assay [1]; 0% in [2]; 25% in [3]; 0% in [4]; 5% in [5]; 0% in assay [6]. In addition, the “%Inh” value in [7] was 0%; in [8], 37%; in assay [9], 4%; in assay [10] it was 0%; in assay [11], 6%; in assay [12], 11%. Besides, the “%Inh” value was 31% in assay [13]; 0% in [14]; 0% in assay [15]; 27% in assay [16]; 8% in assay [17]; 10% in [18]. Moreover, the “%Inh” value in [19] and in assay [20] was 0% in each case.
Consider `COc1ccc(NC(=O)c2ccc(-c3cc(-c4nnc(C)o4)ccc3C)cc2)cc1` [GW595885], for which the “%Inh” value in [1] was 0%; in assay [2], 3%; in assay [3], 34%; in assay [4], 0%; in assay [5], 0%; in assay [6] it was 0%. In addition, the “%Inh” value came to 0% in assay [7]; 14% in assay [8]; 12% in assay [9]; 0% in assay [10]; 0% in assay [11]; 14% in assay [12]. For the same molecule, the “%Inh” value turned out to be 16% in assay [13]; 16% in [14]; 12% in assay [15]; 0% in assay [16]; 16% in [17]; 0% in assay [18]. Further, the “%Inh” value in assay [19] and in assay [20] was 0% each time.
In the case of `Clc1ccc(-c2cc(-c3c[nH]nc3-c3ccccn3)ccn2)cc1` [GW681251], the “%Inh” value in [1] is recorded as 0%; in assay [2], 1%; in [3], 0%; in assay [4], 0%; in assay [5], 0%; in assay [6], 0%. The “%Inh” value turned out to be 0% in assay [7]; 20% in assay [8]; 12% in assay [9]; 0% in assay [10]; 0% in assay [11]; 0% in assay [12]. Moreover, the “%Inh” value in assay [13] amounted to 0%; in assay [14] it was 0%; in [15], 0%; in [16], 0%; in assay [17], 12%; in [18], 0%. Moreover, the “%Inh” value in assay [19] and in assay [20] was 0% in each case.
With `Cn1ccc2ncnc(Nc3ccc(Oc4cccc(Cl)c4)c(Cl)c3)c21`, the “%Inh” value in assay [1] is 0%; in [2], 0%; in [3] it was 42%; in assay [4], 6%; in assay [5] it was 25%; in assay [6] it was 10%. Besides, the “%Inh” value in assay [7] came out at 0%; in assay [8], 0%; in assay [9], 3%; in [10], 20%; in assay [11], 3%; in assay [12], 0%. Also, the “%Inh” value in [13] was 0%; in assay [14], 3%; in assay [15], 22%; in assay [16], 11%; in [17] it was 2%; in assay [18], 0%. In addition, the “%Inh” value in assay [19] and in [20] was 0% in each case.
Consider `Fc1cccc(COc2ccc(Nc3ncnc4nn5ccccc5c34)cc2Cl)c1` [GW689066], for which the “%Inh” value turned out to be 0% in assay [1]; 0% in assay [2]; 6% in assay [3]; 0% in assay [4]; 0% in [5]; 0% in assay [6]. Besides, the “%Inh” value amounted to 0% in [7]; 3% in assay [8]; 0% in assay [9]; 0% in assay [10]; 0% in assay [11]; 0% in assay [12]. Moreover, the “%Inh” value in assay [13] was 18%; in assay [14], 0%; in [15], 55%; in [16], 0%; in [17], 0%; in assay [18] it was 11%. Further, the “%Inh” value in [19] and in [20] was 0% throughout.
For `Cl.c1ccc(Cn2ncc3cc(Nc4ncnc5ccccc45)ccc32)cc1` [GW273749], the “%Inh” value is given as 10% in [1]; 0% in assay [2]; 27% in assay [3]; 0% in assay [4]; 8% in assay [5]; 0% in [6]. Also, the “%Inh” value in assay [7] worked out at 0%; in assay [8], 8%; in assay [9] it was 0%; in assay [10], 2%; in assay [11], 37%; in [12] it was 8%. Moreover, the “%Inh” value in assay [13] is listed as 14%; in assay [14], 0%; in [15], 12%; in [16], 0%; in assay [17], 0%; in assay [18] it was 0%. The “%Inh” value in assay [19] is 0%; in assay [20], 5%.
Take `CNc1nccc(-c2c(-c3ccc(F)cc3)ncn2C2CCN(C)CC2)n1` [SB-222903]: the “%Inh” value is recorded as 0% in assay [1]; 5% in assay [2]; 0% in [3]; 0% in assay [4]; 0% in assay [5]; 0% in [6]. Besides, the “%Inh” value in assay [7] was 0%; in assay [8], 18%; in assay [9], 0%; in assay [10], 0%; in [11], 0%; in [12] it was 0%. For the same molecule, the “%Inh” value worked out at 0% in [13]; 19% in [14]; 33% in assay [15]; 17% in assay [16]; 0% in [17]; 0% in assay [18]. Besides, the “%Inh” value in assay [19] and in assay [20] was 0% each time.
As for `CCCc1ccc(S(=O)(=O)NC2CCN(c3ccnc(Nc4ccc(OC)cc4)n3)C2)cc1` (stereo not shown) [GSK1379737], the “%Inh” value in assay [1] is given as 10%; in assay [2] it was 0%; in [3], 39%; in [4] it was 65%; in assay [5] it was 0%; in assay [6], 0%. Moreover, the “%Inh” value is reported as 0% in assay [7]; 28% in assay [8]; 9% in assay [9]; 0% in assay [10]; 0% in assay [11]; 30% in assay [12]. In addition, the “%Inh” value in assay [13] worked out at 15%; in assay [14] it was 0%; in assay [15], 0%; in assay [16], 0%; in [17], 21%; in assay [18], 27%. Moreover, the “%Inh” value in assay [19] and in [20] was 0% each time.
With `CC(C)N1CCC(n2cnc(-c3ccc(F)cc3)c2-c2ccnc(N)n2)CC1` [SB-223132], the “%Inh” value in [1] turned out to be 18%; in assay [2], 0%; in assay [3] it was 0%; in assay [4], 0%; in [5], 0%; in [6], 29%. Besides, the “%Inh” value in [7] was 0%; in assay [8], 27%; in assay [9], 0%; in assay [10] it was 6%; in assay [11], 9%; in [12], 19%. Further, the “%Inh” value in assay [13] amounted to 0%; in assay [14] it was 0%; in [15], 7%; in [16], 0%; in assay [17], 9%; in assay [18] it was 0%. Moreover, the “%Inh” value in assay [19] amounted to 11%; in [20], 0%.
